Screening results: PubChem, several laboratories
BaF3 tox: counter-screen for JAK2V617F inhibitors: parental Ba/F3 viability inhibitors; CellTiter-Glo ATP luminescence; inhibition, % at 5.6 µM; 220,000 tested, 1.1% active;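 active = inhibition above a per-campaign cutoff, the mean inhibition of all tested compounds plus 3 SD, cut at about 27% in these data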;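 note: 0% = DMSO wells and 100% = JAK Inhibitor I control wells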
IEC-6 cytotox: kills IEC-6 intestinal cells in KLF5 counter-screen; IEC-6 cytotoxicity, luminescence viability; inhibition, % at 5 µM; 290,000 tested, 0.78% active; in the data active = inhibition above about 22%;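 note: 0% = plate median of test compound wells and 100% = cytotoxic reference compound wells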
Ba/F3 V617F tox: reduce viability of Ba/F3 cells dependent on JAK2V617F | AID 1446 | 220,000 tested, 1.1% active | Ba/F3 EpoR-JAK2V617F viability, ATP luminescence | inhibition, % at 5.6 µM;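 active = inhibition above the campaign mean plus 3 SD over all tested compounds, cut at about 24% in these data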;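 note: cytokine-independent growth of Ba/F3 cells driven by EpoR plus mutant JAK2; 0% = DMSO-treated cells and 100% = JAK inhibitor I control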
KLF5 inhibitor: suppresses KLF5 promoter-driven expression. inhibition, % at 5 µM. 290,000 tested, 0.23% active. DLD-1 KLF5 promoter-luciferase reporter, luminescence. AID 1700;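 active = inhibition above a per-plate limit of that plate's mean compound inhibition plus 3 SD, cut at about 60% in these data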;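 note: 0% = DMSO wells and 100% = LY294002 at 200 µM; higher means less KLF5 promoter-driven luciferase light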
APP 5UTR inh: APP translation inhibition | SH-SY5Y APP 5'UTR-luciferase reporter, luminescence | inhibition, % at 2 µM | 190,000 tested, 0.82% active;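 active = inhibition above a set limit, derived from the sample mean plus 3 SD, cut at about 45% in these data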
aSyn UTR inh: 5' untranslated region of α-synuclein, MLPCN primary screen. alpha-synuclein 5'UTR reporter, inhibitor activity. inhibition, % (tested at 7.5 µM). 300,000 tested, 0.82% active. AID 1813; in the data active = inhibition above about 60%;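 note: H4 neuroglioblastoma cells stably carrying SNCA 5'UTR luciferase fusion; 0% = DMSO wells and 100% = positive control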
Active calls of the source: *; ? = inconclusive; · = no result given. Sampled rows, rich in hits. Any-hit rate of the full collection: about 2.2%.

SMILES	BaF3 tox	IEC-6 cytotox	Ba/F3 V617F tox	KLF5 inhibitor	APP 5UTR inh	aSyn UTR inh
O=C(/C=C/c1ccco1)Nc1cccnc1	6	3	-1	-27	-10	-122
COc1ccc2[nH]c(CN3CCC(CO)(CCOc4ccccc4)CC3)c(C)c2c1	5	-6	-4	-16	-14	20
COC(=O)c1ccc(C2Nc3ccc(/C(C)=N/NC(=O)C(OC)c4ccccc4)cc3C3C=CCC32)cc1 (configuration not stated)	5	-3	2	-4	-10	-13
Cc1ccc(S(=O)(=O)NC2CC2)cc1	·	5	·	-14	·	7
COc1ccc(N(C(=O)CNC(=O)c2ccco2)C(C(=O)NC2CCCC2)c2ccco2)cc1 (configuration not stated)	·	4	·	-45	·	17
CC(CC(=O)NCCc1ccc(F)cc1)c1ccccc1 (configuration not stated)	·	-3	·	-30	·	-29
CC(=O)Nc1ccc2c(c1)C(=O)c1ccccc1C2=O	11	2	3	-152	-186	-185
c1cc2c(cc1C1CCCCC1)c1c3n2CCCNC3CCC1 (configuration not stated)	12	0	13	-28	33	87*
CCN(C(=O)CN1C(=O)S/C(=C\c2cccc(OC)c2)C1=O)C1CCS(=O)(=O)C1 (configuration not stated)	·	-5	·	7	·	5
Cc1cc(N2CCN(C)CC2)nc2ccc(NC(=S)N3CCCCC3)cc12	5	-2	1	-24	-18	-85
CS(=O)(=O)NCCNC(=O)c1cc(OCC(F)(F)F)ccc1OCC(F)(F)F	4	2	2	-16	78*	-2
Cc1ccc(Cl)cc1N1CCN(S(=O)(=O)c2ccc3c(c2)NC(=O)C(C)C(=O)N3)CC1 (configuration not stated)	·	-7	·	-15	·	8
[2H]c1c([2H])c([2H])c(-c2nc(N3CCCCCC3)sc2C(=O)c2ccccc2)c([2H])c1[2H]	95*	-4	4	-20	-4	-11
O=C(NCCCN=C1NS(=O)(=O)c2ccccc21)c1ccc(Cl)cc1	·	-3	·	2	·	10
CCOCCCn1c(=O)c2ccccc2n2c(=S)[nH]nc12	·	5	·	-17	·	-9
Cc1cc(C(=O)N/N=C/c2ccc(C)o2)c2ccccc2n1	10	17	21	39	73*	65*
CCc1noc(C)c1C(=O)Nc1cc(S(=O)(=O)N(CC)CC)ccc1N1CCOCC1	·	·	·	·	·	6
CCOc1ccc(CCNC(=O)C2CCN(S(=O)(=O)N3CCCCC3)CC2)cc1OCC	93*	-1	-1	-16	2	9
O=Cc1cc2ccccc2nc1SCc1ccc(Cl)cc1	3	0	3	-4	3	95*
OC(COCc1ccc2c(c1)OCO2)CN1CCN(Cc2ccccc2)CC1 (configuration not stated)	-1	-4	-2	-26	51*	16
O=C(CN1C(=O)c2ccccc2S1(=O)=O)c1ccc(O)c(O)c1	0	-5	-2	2	·	64*
CCCn1c(=O)c2ccccc2n2c(SCC(=O)N3CCc4ccccc4C3)nnc12	8	2	1	0	61*	5
CCc1nnc(NC(=O)c2csc3c2CCC(C)C3)s1 (configuration not stated)	2	0	-2	-1	-145	-67
O=C(c1cccc(N2C(=O)C3C4C=CC(C4)C3C2=O)c1)N1CCN(c2ccccc2F)CC1 (configuration not stated)	·	-1	·	-7	·	1
COc1ccc(C)cc1N=Nc1ccc(O)c2ncccc12	1	0	0	6	68*	68*
SMILES	BaF3 tox	IEC-6 cytotox	Ba/F3 V617F tox	KLF5 inhibitor	APP 5UTR inh	aSyn UTR inh
O=C(O)c1cc(C2CC2)nc2ccccc12	11	-2	5	-11	19	2
CCCc1n(CC(O)COCC2CC=CCC2)c2ccccc2[n+]1C (configuration not stated)	66*	-2	33*	1	-7	8
COc1ccc(-c2nnc(NC(=O)c3ccc(S(=O)(=O)N4CCCc5ccccc54)cc3)o2)cc1	4	-1	0	21	22	69*
CCCCc1ccc(NC(=O)CSC2=C(C#N)C(c3ccco3)C3=C(CCCC3=O)N2)cc1 (configuration not stated)	5	-6	-1	-22	11	24
Cc1cccc(N(Cc2ccccc2)C(=O)c2cc(S(=O)(=O)N3CCOCC3)ccc2Cl)c1	·	·	·	·	·	-3
O=C(N/N=C/c1cc([N+](=O)[O-])ccc1Cl)c1cnccn1	6	-1	-3	-7	34	81*
CS(=O)(=O)c1ccc2nc(NC(=O)c3ccc(Cn4cc(Br)cn4)o3)sc2c1	·	-4	·	-34	·	-18
CC(=O)C1=C(O)C(=O)N(Cc2ccccc2)C1c1ccccc1F (configuration not stated)	37*	-4	1	-5	-14	3
C=CCn1c(=S)sc2c(=O)[nH]cnc21	-1	6	0	-5	·	6
CCOc1ccccc1-n1c(COc2ccccc2)nnc1SCC(N)=O	0	-4	-2	-17	52*	-20
Cc1cccc(OCc2n(CC(=O)OC3CC(C)CCC3C(C)C)c3ccccc3[n+]2C)c1 (configuration not stated)	88*	0	101*	-16	-32	?
CC(C)(C)c1ccc(CSc2nnc(-c3ccccn3)n2Cc2ccco2)cc1	6	-2	-1	-30	-10	9
CN(C1CCCCC1)S(=O)(=O)c1ccc(-c2ccccn2)s1	1	-2	-1	-17	·	12
[O-][n+]1ccccc1SCc1ccccc1	·	·	·	·	·	2
c1ccc(-c2cn3nc4c(nc3n2)CCCC4)cc1	4	4	4	-39	-148	109*
O=C(CSc1nnc(-c2ccc(Br)cc2)o1)Nc1cccc(C(=O)O)c1	·	-3	·	56	·	98*
Cc1coc2c1C(=O)C(=O)c1c-2ccc2c(C)cccc12	·	·	·	·	·	-64
Cc1c(C(C)(C)C)c(C=S)n2ccccc12	3	5	-2	6	70*	4
COc1ccc(CNC(=O)C(=O)NCC2OCCN2S(=O)(=O)c2ccccc2)cc1 (configuration not stated)	·	-3	·	-33	·	17
O=S(=O)(Nc1ccc(N2CCCCC2)cc1)c1ccc(F)c(F)c1	7	1	0	-52	2	6
CCNc1ccc(C(=O)NN=C2CCCC2)cc1[N+](=O)[O-]	6	-5	1	3	65*	-11
COC(=O)C1CCN(S(=O)(=O)CCNC(=O)c2ccc(F)cc2)CC1	·	·	·	·	·	12
Cc1cccc(N2C(=O)CN(Cc3ccccc3)C2=S)c1	·	1	·	-24	·	5
Nc1c(Cl)ncnc1NCCc1ccc(O)cc1	29*	6	5	-20	·	-17
CCCc1nnc(NC(=O)c2nc(S(=O)(=O)Cc3cccc(C)c3)ncc2Cl)s1	·	7	·	4	·	-30
Cc1cc(/C=C2\SC(=Nc3ccccc3)NC2=O)c(C)n1-c1ccc(S(N)(=O)=O)cc1	63*	-4	28*	-2	53*	39
CCN(C(=S)NCCOC)c1cccc2ccccc12	27*	2	32*	-15	1	-32
CC#CC[N+](C)(C)CCCCCCCCCC	79*	10	95*	5	·	-9
CCOC(=O)c1c(C)[nH]c(C)c1S(=O)(=O)N1CCN(c2ccc([N+](=O)[O-])cc2)CC1	·	7	·	-17	·	51
N#Cc1ccc(NC(=O)Nc2ccc(Oc3ccc(NC(=O)Nc4ccc(C#N)cc4)cc3)cc2)cc1	-3	4	0	-8	·	74*
